Laboratory results taken from PubChem BioAssay AID1578 (Sanford-Burnham Center for Chemical Genomics, 2009).
About 3,000 (1%) of roughly 290,000 compounds were called active. Rule as the data show it: active = inhibition mostly above about 36% (no sharp cut-off); inactive = mostly below about 34%. The full list was thinned out, with actives kept by preference.

Assay: NOD1 signaling inhibitors, primary screen, cell-based, luminescence, uHTS (AID 1578);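 also: HEK-293T reporter cells stimulated with the NOD1 agonist gamma-tri-DAP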
Conditions: NOD1-driven NF-kB luciferase reporter cells, at 4 µM, active compounds read high

| Structure (SMILES) | inhibition |
| --- | --- |
| COc1ccc(C)cc1-n1nc2ccccc2n1 | -40% (inactive) |
| Cc1cc(C(=O)NC2CCCN(Cc3ccccc3F)C2)no1 (configuration not stated) | -19.1% (inactive) |
| O=C(O)CCCN1C(=O)/C(=C/C=C/c2ccco2)SC1=S | 23.3% (active) |
| O=C(CNC(=O)c1ccc2c(c1)OCO2)N/N=C(Br)/C=C/c1ccccc1 | 80% (active) |
| CC12C(=O)N(c3ccc(C(=O)N4CCOCC4)cc3)C(=O)C1C1c3ccccc3C2c2ccccc21 (configuration not stated) | -20.5% (inactive) |
| CN1CCN(CCCNc2c(C=O)c(=O)[nH]c3ccccc23)CC1 | -5.5% (inactive) |
| O=C(N/N=C/c1c(O)n(Cc2ccccc2)c(=O)c2ccccc12)c1cccnc1 | -5.8% (inactive) |
| Cc1cc(C)cc(NC(=O)C[n+]2ccccc2)c1 | 45.4% (inactive) |
| CC(=O)NCc1cc(-c2ccc(Cl)cc2)no1 | -35.1% (inactive) |
| O=C(CCC(=O)N(c1cccc(F)c1)C(C(=O)NC1CCCC1)c1ccncc1)Nc1cccnc1 (configuration not stated) | -42.2% (inactive) |
| COc1ccc(NC(=O)c2ccccc2NC(=O)NC2CCCCC2)cc1 | -14.5% (inactive) |
| O=C(Nc1ccc2c(c1)OCO2)Nc1ccc2c(c1)OCO2 | -34.2% (inactive) |
| COc1ccccc1CN(Cc1nc2ccccc2c(=O)[nH]1)S(=O)(=O)c1ccc(C)cc1 | -16.5% (inactive) |
| COC(=O)c1ccc(CN2C(=O)C(C)N(C(=O)c3c(F)cccc3F)c3ccccc32)cc1 (configuration not stated) | -2.1% (inactive) |
| COc1ccc(CC(=O)NC(C)c2nnc(SCCOc3ccc(OC)cc3)n2C)cc1 (configuration not stated) | -0.8% (inactive) |
| Cc1ccc(C2=NN(C(=O)CCl)C(c3ccco3)C2)o1 (configuration not stated) | -45.6% (inactive) |
| CCOC(=O)c1c(/N=C/c2cc([N+](=O)[O-])ccc2O)sc(C)c1C | -20.3% (inactive) |
| CC1CN(CCc2ccccc2)c2nc3c(c(=O)n(C)c(=O)n3C)n2C1 (configuration not stated) | -12.5% (inactive) |
| O=C1NN(c2ccccc2)C(=O)/C1=C/c1ccc(Sc2cccc3ccccc23)o1 | 74.7% (active) |
| COc1ccc(-c2[nH]c(-c3ccc(Cl)cc3)nc2SCC(=O)Nc2nccs2)cc1 | -3.8% (inactive) |
| O=C(O)/C=C/c1ccc([N+](=O)[O-])o1 | -17.7% (inactive) |
| CCN(CC)C(=O)CSc1nnc([C@H](Cc2c[nH]c3ccccc23)NC(=O)OC(C)(C)C)o1 | -14.8% (inactive) |
| Cc1ccc(OC(=O)c2ccncc2)c(C)c1 | -45.8% (inactive) |
| O=C(CCc1ccccc1O)N/N=C/c1ccc(Sc2cccc3cccnc23)o1 | 89.3% (active) |
| COc1cccc(NC(=O)C2CCN(S(=O)(=O)c3ccc4c(c3)CC(C)N4C(C)=O)CC2)c1 (configuration not stated) | -22.9% (inactive) |

| Structure (SMILES) | inhibition |
| --- | --- |
| Cc1cc(N2CCN(c3nc(-c4ccc([N+](=O)[O-])cc4)cs3)CC2)c2ccccc2n1 | 3.5% (inactive) |
| C/C(=N\Nc1cc(C(F)(F)F)ccc1Cl)c1ccccc1O | 15.7% (inactive) |
| COc1ccc(OC)c(NS(=O)(=O)c2ccc(-c3coc(C)n3)cc2)c1 | 29.1% (inactive) |
| COC(=O)c1ccccc1NC(=O)C(C)n1nc(C)c2c(C)n(-c3ccccc3)nc2c1=O (configuration not stated) | 7.4% (inactive) |
| COc1cc2ccc(=O)oc2c(CC=C(C)C)c1OC | -5.1% (inactive) |
| O=C(O)c1ccc2cc[nH]c2c1 | 7% (inactive) |
| c1csc(CNc2nc3ccccc3n2CCN2CCOCC2)c1 | 1.1% (inactive) |
| O=C(N/C(=C/c1ccc(Br)cc1)C(=O)N1CCCC1=O)c1ccco1 | 63.5% (active) |
| COc1c(C)cc(C(=O)C2CCCN(S(=O)(=O)c3c(C)noc3C)C2)cc1C (configuration not stated) | 48.6% (active) |
| O=C(c1ccc(CSc2ccc(Cl)cc2)cc1)N1CCCC1 | -3.6% (inactive) |
| O=C1C(=O)N(CCCN2CCOCC2)C(c2ccc([N+](=O)[O-])cc2)/C1=C(/O)c1ccc2c(c1)OCO2 (configuration not stated) | -24.9% (inactive) |
| CC(C)(C)C(=O)NC1(C(F)(F)F)NC(=O)N(c2ccccc2F)C1=O (configuration not stated) | 2.6% (inactive) |
| Cc1c(C(C)C)c(=O)n(-c2ccc(S(=O)(=O)NC3CC3)cc2)n1C | -14.8% (inactive) |
| CCCn1c(NCc2ccco2)nc2ccccc21 | -16.4% (inactive) |
| O=C(Nc1nc2cc3c(cc2s1)OCCO3)c1cccc(N2C(=O)CCC2=O)c1 | -14.7% (inactive) |
| COCCOC(=O)C1=C(C)Nc2cc(=O)[nH]c(=O)n2C1c1cccc([N+](=O)[O-])c1 (configuration not stated) | 5% (inactive) |
| O=c1c2cc(Br)ccc2nc(-c2ccccc2)n1O | 6.1% (inactive) |
| O=C1CCC(C(=O)Nc2ccccc2)N1 (configuration not stated) | -23% (inactive) |
| CC(=O)Nc1ccc(OCc2cccc3ccccc23)cc1 | 29.7% (inactive) |
| COc1cc(CNc2cccc(C(=O)O)c2)cc(Br)c1OCC(=O)NC(C)(C)C | 94.3% (active) |
| CC(C)(C)NC(=S)N/N=C/c1cccnc1 | -10.2% (inactive) |
| CN1CCCC1=Nc1c2c(nc3ccccc13)N(C)CC2 | -12.3% (inactive) |
| CN(C)C(CNC(=O)/C=C/c1cccc(Cl)c1)c1ccccc1 (configuration not stated) | -22.7% (inactive) |
| CS(=O)(=O)N(CCC#N)Cc1ccc(/C=C2\C(=O)Nc3ccccc32)o1 | 57.1% (active) |
| CCCOc1ccc2cc(-c3ccccn3)c(=O)oc2c1 | 41.1% (inactive) |

| Structure (SMILES) | inhibition |
| --- | --- |
| O=C(NCc1cccnc1)c1ccc2c(c1)C(=O)N(Cc1ccccc1)C2=O | -4.4% (inactive) |
| Cc1cc(C)cc(-n2ncc3c2CCCC3NC(=O)C2(C(N)=O)CC2)c1 (configuration not stated) | -11.6% (inactive) |
| CS(=O)(=O)N1CCN(C(=O)COc2ccc3ccccc3c2)CC1 | 6.1% (inactive) |
| CC12C(=O)N(Cc3ccco3)C(=O)C1C1c3ccccc3C2c2ccccc21 (configuration not stated) | 28.8% (inactive) |
| COC(=O)C1C(=O)c2c(n[nH]c2C)CC1(C)C (configuration not stated) | -14.2% (inactive) |
| COc1ccc(Cc2nnc(SCC(=O)NC3CCCC3)o2)cc1 | 71.8% (active) |
| Nc1ccc(Oc2cc(N)cc(Oc3ccccc3)c2)cc1 | -12.3% (inactive) |
| CC1CN(S(=O)(=O)c2ccc(C(=O)Nc3ccc(S(=O)(=O)Nc4ncccn4)cc3)cc2)CC(C)O1 (configuration not stated) | -34.7% (inactive) |
| CCSc1nc(N)c(C#N)c(-c2ccccc2Cl)c1C#N | -2.6% (inactive) |
| Cc1cc2ccccn2c1C(=O)c1ccc(C#N)cc1 | 2% (inactive) |
| O=C(Nc1nc(-c2ccccc2)cs1)c1ccc(N2CCOCC2)c([N+](=O)[O-])c1 | 104% (active) |
| CCOC(=O)N1CCN(C(=O)c2cc3cc(OC)c(OC)cc3[nH]2)CC1 | -3.4% (inactive) |
| COc1ccc2nc(C)cc(Sc3nc4ccccc4s3)c2c1 | 47.7% (active) |
| O=C1c2ccccc2-c2c1cccc2C(=O)N1CCCCCC1 | 0.4% (inactive) |
| C=CCC1(CC=C)CCCN1C(=O)c1cc(COc2ccc(F)c(F)c2)on1 | -18.8% (inactive) |
| COc1ccc2c(c1)c1nc3n(c(=O)c1n2CC(=O)Nc1cc(C)[nH]n1)CCS3 | 63.4% (active) |
| CC(C)N(C(=O)COC(=O)c1ccc(Cl)nc1)C(C)C | -35.6% (inactive) |
| Cc1ccc(CN2CCNC(=O)C2CC(=O)NCCCn2cccn2)o1 (configuration not stated) | -26.6% (inactive) |
| COCCNC(=O)COc1ccc(Oc2ccccc2)cc1 | -26.6% (inactive) |
| COCCNC(=S)N/N=C/c1ccccc1C(=O)O | -17.1% (inactive) |
| C/C(=N\NC(=O)c1c[nH]c2ccccc12)c1ccccn1 | -30.8% (inactive) |
| O=C(CSCc1cnn(-c2ccccc2)c1-n1cccc1)NCc1cccnc1 | 60.7% (active) |
| Clc1ccc(CSc2ncccn2)cc1 | -34.4% (inactive) |
| CC(NC(=O)NC(=O)c1ccc(Cl)cc1Cl)C1CC1 (configuration not stated) | -53% (inactive) |
| COc1ccc2[nH]c(C(=O)Nc3ncc(C)cc3Br)cc2c1 | 1.8% (inactive) |

| Structure (SMILES) | inhibition |
| --- | --- |
| CNC(=S)NCCc1ccc(OC)c(OC)c1 | 24.7% (inactive) |
| Cc1ccccc1NS(=O)(=O)c1ccc(OCC(=O)NCc2ccco2)cc1 | -20.7% (inactive) |
| Cc1cc(C)c(C#N)c(SCC(=O)c2cccs2)n1 | -63.4% (inactive) |
| COc1ccc(C=O)cc1OC(=O)N1CCOCC1 | -9.3% (inactive) |
| Cc1cccc(-c2nnc(SCC(=O)NC3CC3)n2C)c1 | -27.5% (inactive) |
| CC(C)(C)n1nc(-c2ccc(Cl)cc2)c2c(N)ncnc21 | 54.6% (inactive) |
| CCOC(=O)N1CCN(C(=O)CSc2ccc3nnc(-c4cccnc4)n3n2)CC1 | -22.3% (inactive) |
| Cc1cccc(Cn2c(O)c(N=NC(=S)Nc3ccccc3F)c3ccccc32)c1 | 14.6% (inactive) |
| Cc1nnc(SCC(=O)O)s1 | -10.4% (inactive) |
| COc1cc(C=Nc2cccc(C)c2)c(O)c([N+](=O)[O-])c1 | -20.1% (inactive) |
| S=C(NCc1ccco1)N1CCN(Cc2ccco2)CC1 | -6.3% (inactive) |
| O=C(CSc1cccc2cccnc12)OCC(=O)c1ccc(Br)cc1 | 3.3% (inactive) |
| O=C(CSc1nc2scc(-c3ccccc3)c2c(=O)[nH]1)N1CCCCC1 | -9.2% (inactive) |
| CC1Sc2ccc(S(=O)(=O)N3CCC(C(=O)Nc4cccc(Cl)c4)CC3)cc2NC1=O (configuration not stated) | 7.5% (inactive) |
| CCN1/C(=C/C=C/C=C/c2sc3ccccc3[n+]2CC)Sc2ccccc21 | 66.1% (inactive) |
| CC1=C(C(=O)OCc2ccccc2)C(c2ccccc2Cl)NC(=O)N1CCCC(=O)O (configuration not stated) | 17.1% (inactive) |
| CCNC(=S)N/N=C/c1cn(Cc2ccc(F)cc2)c2ccccc12 | 10.8% (inactive) |
| COC(=O)c1c(C(=O)OC)c(-c2ccc(Cl)c(Cl)c2)n2c1CCC2 | -14.5% (inactive) |
| N#Cc1ccc(-c2nc3ccccc3nc2-c2ccccc2)cc1C#N | 1.3% (inactive) |
| CCC1CCCCN1S(=O)(=O)c1ccc(S(=O)(=O)N(Cc2cccs2)C2CC2)cc1 (configuration not stated) | 7.6% (inactive) |
| O=C(Cc1c(Cl)cccc1Cl)Nc1ccncc1Cl | 5.2% (inactive) |
| Oc1ccc2ccccc2c1/C=N/Nc1ccccc1 | -38.9% (inactive) |
